Bioassay records deposited in PubChem by Paczesny and Yang Labs, IUPUI and University of Michigan.
This excerpt belongs to a sample that is enriched for hits.
ST2 inh: blocks human ST2 binding to IL-33; Q01638; AlphaLISA ST2-Fc/biotin-IL-33 interaction, 1 h; inhibition, % for hits at 17 µM; hit rate 2.3% among 78,000; in the data active means inhibition above about 30%
Target sequence (Q01638 whole entry, looked up): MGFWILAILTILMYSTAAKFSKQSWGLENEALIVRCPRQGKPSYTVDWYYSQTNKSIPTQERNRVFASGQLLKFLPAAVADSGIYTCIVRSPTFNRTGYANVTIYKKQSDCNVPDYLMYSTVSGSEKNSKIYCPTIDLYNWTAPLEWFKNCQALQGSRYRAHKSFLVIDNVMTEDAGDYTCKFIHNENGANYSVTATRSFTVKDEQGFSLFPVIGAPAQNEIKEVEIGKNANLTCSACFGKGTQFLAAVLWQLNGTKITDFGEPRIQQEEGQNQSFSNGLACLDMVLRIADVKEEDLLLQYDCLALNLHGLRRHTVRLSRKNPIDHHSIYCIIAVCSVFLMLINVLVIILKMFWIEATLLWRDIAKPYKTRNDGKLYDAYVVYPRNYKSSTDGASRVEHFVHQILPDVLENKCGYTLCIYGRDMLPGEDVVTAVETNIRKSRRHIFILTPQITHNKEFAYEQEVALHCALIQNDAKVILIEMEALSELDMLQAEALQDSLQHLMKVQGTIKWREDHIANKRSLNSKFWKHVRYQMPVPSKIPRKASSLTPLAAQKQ
An asterisk follows results filed as active.

Results for COc1ccc(C2=CC(=O)N(c3ccccc3)C(c3ccccc3)O2)cc1 (configuration not stated) ?
ST2 inh: inactive

How did COC(=O)C1=C(N)OC2=C(C(=O)CC(c3ccccc3)C2)C1c1ccccc1Cl (configuration not stated) do in these assays?
ST2 inh: inactive

Results for COc1cc(C2C(C#N)=C(N)Oc3n[nH]c(-c4ccccc4)c32)ccc1O (configuration not stated) ?
ST2 inh: inactive

Results for CC1=NN(c2ccc(F)cc2)C(=O)/C1=C/c1ccc(N(C)C)c([N+](=O)[O-])c1 ?
ST2 inh: inactive

What do the screens show for `Cc1nc2ccccc2n1Cc1cc(C(=O)NCc2ccon2)no1`?
ST2 inh: inactive

Results for O=C1C2C3c4ccccc4C(c4ccccc43)C2C(=O)N1c1ccc2c(c1)OCO2 (configuration not stated) ?
ST2 inh: inactive

How did COc1ccccc1-n1c(O)c(C=Nc2ccc(C(F)(F)F)cc2)c2ccccc2c1=O do in these assays?
ST2 inh: 33%*

What do the screens show for `Cc1nc2c(ccc3nc(NC(=O)c4ccc(OC(C)C)cc4)sc32)s1`?
ST2 inh: inactive

What do the screens show for `O=C1c2c(O)ccc(O)c2C(=O)c2c(NCCNCCO)ccc(NCCNCCO)c21`?
ST2 inh: 82%*

How did Cn1c(=O)c(N)c2c3c(cccc31)C(=O)c1ccccc1-2 do in these assays?
ST2 inh: 31%*

How did CCCCN(CCCC)S(=O)(=O)c1ccc2c3c(cccc13)C(=O)N2 do in these assays?
ST2 inh: inactive

What do the screens show for `COc1ccc(N=Cc2cc(Cl)cc([N+](=O)[O-])c2O)cc1Cl`?
ST2 inh: inactive

Results for O=C1C=C(Nc2cccc(C(F)(F)F)c2)C(=O)c2ccccc21 ?
ST2 inh: 31%*

What do the screens show for `COc1ccc2cc3cc(C(=O)N4CCN(C)CC4)oc3nc2c1`?
ST2 inh: inactive

How did Cc1ccc(S(=O)(=O)N2CCN(c3nc(-c4ccc(C)o4)cs3)CC2)cc1 do in these assays?
ST2 inh: 37%*

Results for Cc1ccccc1NC(=O)C1C2CCCCC21 (configuration not stated) ?
ST2 inh: inactive

What do the screens show for `O=C1Nc2ccccc2C(O)(C(=O)NC2CCCCCCC2)N1c1ccc(Cl)cc1` (configuration not stated)?
ST2 inh: inactive

Results for O=C(N=c1scc(-c2ccc(Cl)cc2)n1Cc1ccco1)c1ccccc1 ?
ST2 inh: inactive

What do the screens show for `CN(C)c1nc2c(c(=O)[nH]c(=O)n2C)n1CC(O)COc1ccc(Cl)cc1` (configuration not stated)?
ST2 inh: inactive

Results for Cc1cc(C)c2ccc(CO)nc2c1O ?
ST2 inh: inactive

What do the screens show for `CO[C@H](C(=O)N1C[C@@H]2C[C@H](C1)[C@@H]1CCCC(=O)N1C2)c1ccccc1`?
ST2 inh: inactive

What do the screens show for `CCN1C(=O)/C(=C2\SC(N)=NC2=O)c2cc(Br)ccc21`?
ST2 inh: inactive

Results for CCCOc1ccc(C(=O)Nc2cc(Cl)ccc2Cl)cc1 ?
ST2 inh: inactive

Results for Cc1cc(C)nc(NC(=O)C2CC=CCC2C(=O)O)c1 (configuration not stated) ?
ST2 inh: inactive

What do the screens show for `COc1ccc(OC)c(NC(=O)c2c(OC)cccc2OC)c1`?
ST2 inh: 35%*

How did COc1ccc(C(=O)c2nc3ccccc3n2C)cc1 do in these assays?
ST2 inh: inactive

Results for CCOC(=O)C1CCN(Cc2cnc(S(C)(=O)=O)n2CCCOC)CC1 ?
ST2 inh: inactive

How did O=C(O)CCC(=O)Nc1sc2c(c1C(=O)O)CCCC2 do in these assays?
ST2 inh: inactive

How did COc1ccc(C2=C/C(=C/c3cccc(OC)c3OC)C(=O)O2)c(OC)c1 do in these assays?
ST2 inh: 34%*

How did O=[N+]([O-])c1cccc(C=Nc2ccc(F)cc2)c1O do in these assays?
ST2 inh: inactive

What do the screens show for `CN1CCC(N2CC[C@@H]3[C@H]2C(=O)NC[C@H](CCC(=O)NCc2ccc(F)cc2)N3C)CC1`?
ST2 inh: inactive

How did Cc1sc(N=Cc2ccc(Br)cc2)c(C#N)c1C do in these assays?
ST2 inh: 55%*

Results for COc1ccc2cc3cc(C(=O)NCCCN4CCN(C)CC4)oc3nc2c1 ?
ST2 inh: inactive

Results for Cc1cc(C)cc(C(=O)NCCSc2c(C)[nH]c3ccccc23)c1 ?
ST2 inh: inactive

Results for CC(C(=O)NC1CCCC1)N(c1ccccc1)S(C)(=O)=O (configuration not stated) ?
ST2 inh: inactive

What do the screens show for `CCOc1ccc(-c2n[nH]c(C)c2Oc2ccccc2)c(O)c1`?
ST2 inh: inactive

What do the screens show for `CN(C)/C=C/C=C/C=C1\CCC/C(=C\C=C\N(C)C)C1=O`?
ST2 inh: 63%*

Results for O=C(Cc1c(C(=O)O)[nH]c2ccccc12)NCc1ccco1 ?
ST2 inh: inactive

Results for O=C(C1CCCC1)N1CCN=C1SCc1cccc(C(F)(F)F)c1 ?
ST2 inh: inactive

How did Cc1ccc(-c2noc(C(C)NC3CCSCC3)n2)cc1 (configuration not stated) do in these assays?
ST2 inh: inactive

Results for Cc1ccc(-c2nc3sccn3c2Nc2ccccc2C)cc1 ?
ST2 inh: inactive

How did COc1cc([N+](=O)[O-])ccc1-c1ccc(/C=C2\C(=O)N(c3cccc(Cl)c3)N=C2C)o1 do in these assays?
ST2 inh: inactive

Results for COc1ccc(NC(=O)N[C@H]2[C@H](O)[C@@H](N3CCC(Cc4ccccc4)CC3)[C@@H]3OC[C@H]2O3)cc1 ?
ST2 inh: inactive

Results for Cc1c(NCc2ccccn2)cccc1C(=O)NCc1noc(C(C)C)n1 ?
ST2 inh: inactive

Results for CC1=NN(c2cc(C(=O)O)cc(C(=O)O)c2)C(=O)/C1=C\c1ccc(N(C)C)cc1 ?
ST2 inh: 76%*

What do the screens show for `Cc1cccc(Cc2c(C)nc3c(C(=O)N4CCC5(CC4)OCCO5)c[nH]n3c2=O)c1`?
ST2 inh: inactive

Results for O=C1/C(=C/c2ccsc2)CS/C1=C\c1ccsc1 ?
ST2 inh: 39%*

What do the screens show for `C=C(C)Cn1cc(Oc2ccccc2)c(=O)c(C(=O)OCC)c1`?
ST2 inh: inactive

What do the screens show for `CCN(Cc1ccccc1)S(=O)(=O)c1cccc2nsnc12`?
ST2 inh: inactive

How did CCOc1ccc(S(=O)(=O)NCC(=O)O)cc1 do in these assays?
ST2 inh: inactive

What do the screens show for `O=C(/C=C/c1cccs1)N1CCCC(Nc2ccc3c(c2)OCCO3)C1` (configuration not stated)?
ST2 inh: inactive

How did COc1ccc(N2C(=O)CC(C(=O)NCCC3=CCCCC3)C2c2ccc(F)cc2)cc1 (configuration not stated) do in these assays?
ST2 inh: inactive

Results for Cc1cc(C)cc(C(=O)N(c2ccc(C(C)C)cc2)C2C=CS(=O)(=O)C2)c1 (configuration not stated) ?
ST2 inh: inactive

What do the screens show for `CN(C(=O)CCC(=O)NC1CCCCCC1)C1CC(C)(C)NC(C)(C)C1`?
ST2 inh: inactive

What do the screens show for `CCN(CC)CCNC(=O)CN1C(=O)/C(=C\c2ccc(Cl)cc2)Sc2ccccc21`?
ST2 inh: 33%*
